PubChem BioAssay
Results with a measured potency or affinity are listed apart. Results filed as inconclusive are left out. Activity calls are given as the source filed them. Unless noted, how the calls were made is not given here.

Columns and labels:
[1] = RMG-1 ovarian cancer cell viability loss – cherry-pick, dose response (AID 687029;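 active means signal drop whose fitted half-maximal concentration is at most twice the top valid dose, in every test run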;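 further: cells exposed to compound for 96 hours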)
[2] = IOSE-T80 viability loss, PAX8-independent line – cell-based, cherry-pick, selectivity assay for PAX8 inhibitor project, dose response (AID 687032;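 active means fitted half-maximal concentration for viability loss no higher than twice the top valid dose, in every repeat run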;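 further: cells exposed to compound for 96 h before reading; 0% = neutral control wells and -100% = 2 µM mitoxantrone kill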)
[3] = CMV-driven luciferase expression suppression in HEK293 – cell-based, luminescence, dry powder, counter-screen for Pax8 inhibitor project, dose response (AID 743020;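 active means signal-lowering compounds whose fitted half-maximal concentration is at or below twice the top tested dose in every run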;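 further: HEK293 cells stably expressing the CMV luciferase reporter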)
[4] = general cell-killing toxicity readout – plate reader, dry powder samples, cytotoxicity control for PAX8 inhibitor project, dose response (AID 743021)
[5] = IGROV1 cell killing – plate reader, dry powder samples, PAX8 inhibitor project, dose response (AID 743043);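 further: more negative means fewer viable cells or more cytotoxicity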
[6] = OVCAR-3 cell viability loss – plate reader, dry powder samples, PAX8 inhibitor project, dose response (AID 743044); conditions: max activity: at 35 µM, hits give low values unless noted
[7] = toxicity toward immortalized ovarian surface epithelium – cell-based, plate reader, dry powder samples, cytotoxicity control for PAX8 inhibitor project, dose response (AID 743045);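 further: 0% = neutral control median and -100% = positive control median; more negative values mean more cell killing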
[8] = A2780 cell killing – plate reader, dry powder samples, cytotoxicity control, dose response (AID 743046);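 further: 0% = neutral control wells and -100% = cytotoxic reference compound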
[9] = OVCAR8 cell viability loss – plate reader, dry powder samples, PAX8 project, dose response (AID 743197)
[10] = A549 cell cytotoxicity, dose response, cytotoxicity control, plate reader, cherry-pick, antagonist series (AID 743412);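 further: 0% = neutral control wells and -100% = positive control wells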
[11] = toxicity toward HepG2 liver cells – cell-based, plate reader, cherry-pick, antagonist series, cytotoxicity control, dose response (AID 743416);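 further: 0% = neutral control wells and -100% = positive control wells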

Measured: max activity

Cc1ccc(S(=O)(=O)N(C)C[C@H]2Oc3ccc(NC(=O)Nc4ccc(C(F)(F)F)cc4)cc3CC(=O)N([C@@H](C)CO)C[C@H]2C)cc1
inactive: [1] | [2] | [3] | [4] | [5] | [6] 15.5% [at 0.26 µM, hits give low values] | [7] | [8] | [9]

COc1cccc(S(=O)(=O)N2CC[C@@H]3[C@H](CO)Nc4ccc(C5=CCCCC5)cc4[C@@H]32)c1
inactive: [1] | [2] | [3] | [4] | [5] | [6] 12.1% [at 0.5 µM, hits give low values] | [7] | [9]

C[C@@H]1CN([C@H](C)CO)C(=O)c2cc(NS(=O)(=O)c3ccc(Cl)cc3)ccc2O[C@@H](C)CCCCO[C@H]1CN(C)C(=O)C1CCCCC1
inactive: [1] | [2] | [3] | [4] | [5] | [6] -15.5% [at 0.56 µM, hits give low values] | [7] | [9]

C[C@@H]1CN([C@@H](C)CO)C(=O)c2cc(NC(=O)Nc3cccc4ccccc34)ccc2O[C@@H]1CN(C)Cc1ccc2c(c1)OCO2
inactive: [1] | [2] | [3] | [4] | [5] | [6] 8.89% | [7] | [9]

C[C@@H]1CN([C@H](C)CO)C(=O)c2cc(NS(=O)(=O)c3ccc(F)cc3)ccc2O[C@@H](C)CCCCO[C@H]1CN(C)S(=O)(=O)c1ccc(Cl)cc1
inactive: [1] | [2] | [3] | [4] | [5] | [7]

O=C(C1CCC1)N1CC(=O)N2[C@H](C1)[C@H](c1ccc(C#Cc3cccc(F)c3)cc1)[C@@H]2CO
inactive: [1] | [2] | [3] | [4] | [5] | [7]

C[C@H]1CN([C@@H](C)CO)C(=O)Cc2cc(NC(=O)Nc3ccc(C(F)(F)F)cc3)ccc2O[C@H]1CN(C)C(=O)NC1CCCCC1
inactive: [1] | [2] | [3] | [4] | [5] | [6] 30.7% [at 1.1 µM, hits give low values] | [7] | [8] | [9]

COc1ccc(NC(=O)Nc2ccc3c(c2)C(=O)N([C@@H](C)CO)C[C@@H](C)[C@@H](CN(C)Cc2ccc(C(F)(F)F)cc2)OCCCC[C@@H](C)O3)cc1
inactive: [1] | [2] | [3] | [4] | [5] | [6] -11.3% | [7] | [8] | [9]

Cc1noc(C)c1S(=O)(=O)Nc1ccc2c(c1)C(=O)N([C@@H](C)CO)C[C@H](C)[C@H](CN(C)C(=O)Nc1ccc(C(F)(F)F)cc1)OCCCC[C@H](C)O2
inactive: [1] | [2] | [3] | [4] | [5] | [6] -38.6% | [7] | [9]

N#Cc1cccc(-c2ccc3c(c2)[C@@H]2[C@@H](CCN2S(=O)(=O)c2ccc(F)cc2)[C@@H](CO)N3)c1
inactive: [1] | [2] | [3] | [4] | [5] | [6] 5.91% | [7] | [9]

COc1ccc(S(=O)(=O)N2CCCCN3[C@H](CO)[C@@H](c4ccc(C#CC(C)C)cc4)[C@H]3C2)cc1
inactive: [1] | [2] | [3] | [4] | [5] | [7]

C[C@@H]1CN([C@H](C)CO)C(=O)c2cc(NS(=O)(=O)c3ccc(F)cc3)ccc2O[C@@H](C)CCCCO[C@H]1CN(C)Cc1ccccc1
inactive: [1] | [2] | [3] | [4] | [5] | [6] 22.1% [at 1 µM, hits give low values] | [7] | [9]

C[C@@H]1CCCCO[C@@H](CN(C)C(=O)NC2CCCCC2)[C@H](C)CN([C@H](C)CO)C(=O)c2cc(NS(=O)(=O)c3ccc(Cl)cc3)ccc2O1
inactive: [1] | [2] | [3] | [4] | [5] | [7]

C[C@@H]1CCCCO[C@H](CN(C)C(=O)c2ccccc2)[C@@H](C)CN([C@@H](C)CO)C(=O)c2cc(NC(=O)Nc3ccc(C(F)(F)F)cc3)ccc2O1
inactive: [1] | [2] | [3] | [4] | [5] | [6] 20.2% [at 2.1 µM, hits give low values] | [7] | [8] | [9]

C[C@@H]1CN([C@H](C)CO)C(=O)c2c(c3ccccc3n2C)-c2ccccc2CO[C@@H]1CN(C)C
inactive: [1] | [2] | [3] | [4] | [5] | [6] 18.1% [at 0.5 µM, hits give low values] | [7] | [8] | [9]

Cc1noc(C)c1NC(=O)Nc1cccc2c1O[C@H](CN(C)Cc1ccc(C(F)(F)F)cc1)[C@H](C)CN([C@@H](C)CO)C2=O
inactive: [1] | [2] | [3] | [4] | [5] | [6] -18.3% | [7] | [9]

Cc1ccc(S(=O)(=O)Nc2ccc3c(c2)C(=O)N([C@@H](C)CO)C[C@@H](C)[C@H](CN(C)S(=O)(=O)c2ccc(Cl)cc2)OCCCC[C@@H](C)O3)cc1
inactive: [1] | [2] | [3] | [4] | [5] | [6] 20.2% [at 0.26 µM, hits give low values] | [7] | [9]

O=C(Nc1ccc(F)cc1)N1CCCCN2[C@@H](CO)[C@@H](c3ccc(-c4cccc(F)c4)cc3)[C@@H]2C1
inactive: [1] | [2] | [3] | [4] | [5] | [6] -20% | [7] | [9]

CC(C)CC#Cc1ccc([C@@H]2[C@@H](CO)N3CCCCN(S(=O)(=O)c4ccc(F)cc4)C[C@H]23)cc1
inactive: [1] | [2] | [3] | [4] | [5] | [6] 15.4% [at 16 µM, hits give low values] | [7] | [9]

C[C@@H]1CN([C@H](C)CO)C(=O)c2cc(NS(=O)(=O)c3ccc(F)cc3)ccc2O[C@@H](C)CCCCO[C@@H]1CN(C)CC1CCCCC1
inactive: [1] | [2] | [3] | [4] | [5] | [7]

C[C@H](CO)N1C[C@H](C)[C@@H](CN(C)Cc2ccc(Cl)c(Cl)c2)OCCCC[C@H](C)Oc2ccc(NS(=O)(=O)c3ccccc3)cc2C1=O
inactive: [1] | [2] | [3] | [4] | [5] | [6] -29.2% [at 2.1 µM, hits give low values] | [7] | [9]

C[C@H]1CCCCO[C@H](CN(C)S(=O)(=O)c2ccc(Cl)cc2)[C@@H](C)CN([C@@H](C)CO)C(=O)c2cc(NS(=O)(=O)c3ccc(F)cc3)ccc2O1
inactive: [1] | [2] | [3] | [4] | [5] | [6] -9.44% [at 4.2 µM, hits give low values] | [7] | [9]

C[C@@H]1CN([C@@H](C)CO)C(=O)c2cccc(NC(=O)c3ccncc3)c2O[C@@H]1CN(C)S(=O)(=O)c1cccs1
inactive: [1] | [2] | [3] | [4] | [5] | [6] 14.9% [at 2.1 µM, hits give low values] | [7] | [9]

C[C@@H]1CN([C@H](C)CO)C(=O)c2c(c3ccccc3n2C)-c2ccccc2CO[C@H]1CN(C)S(=O)(=O)c1cccc(F)c1
inactive: [1] | [2] | [3] | [4] | [5] | [6] -15.8% [at 0.26 µM, hits give low values] | [7] | [9]

C[C@@H]1CN([C@H](C)CO)S(=O)(=O)c2ccc(C#Cc3cccc(F)c3)cc2O[C@@H]1CN(C)C(=O)NC1CCCCC1
inactive: [1] | [2] | [3] | [4] | [5] | [7]

Cc1ccc(S(=O)(=O)Nc2ccc3c(c2)C(=O)N([C@@H](C)CO)C[C@@H](C)[C@@H](CN(C)Cc2ccc(C(F)(F)F)cc2)OCCCC[C@H](C)O3)cc1
inactive: [1] | [2] | [3] | [4] | [5] | [6] -14.9% [at 2.1 µM, hits give low values] | [7] | [8] | [9]

C[C@@H]1CN([C@@H](C)CO)C(=O)Cc2cc(NC(=O)Nc3ccc(C(F)(F)F)cc3)ccc2O[C@H]1CN(C)S(=O)(=O)c1ccc(F)cc1
inactive: [1] | [2] | [3] | [4] | [5] | [6] 16.6% [at 1 µM, hits give low values] | [7] | [8] | [9]

C[C@H](CO)N1C[C@H](C)[C@H](CN(C)Cc2ccc(Cl)c(Cl)c2)OCCCC[C@H](C)Oc2ccc(NC(=O)Nc3ccccc3)cc2C1=O
inactive: [1] | [2] | [3] | [4] | [5] | [6] -25.9% [at 0.26 µM, hits give low values] | [7] | [9]

O=C(CN1C(=O)c2ccccc2S1(=O)=O)c1ccccc1Cl
not listed: [9]
inactive: all other assays above

C[C@@H]1CN([C@@H](C)CO)C(=O)c2c(c3ccccc3n2C)-c2ccccc2CO[C@H]1CN(C)C(=O)Nc1ccc2c(c1)OCO2
inactive: [1] | [2] | [3] | [4] | [5] | [6] -21.8% [at 16 µM, hits give low values] | [7] | [8] | [9]

CC(C)NC(=O)N1Cc2cc(C(=O)NCC(F)(F)F)nc(-c3cccc(-c4cc5ccccc5o4)c3)c2[C@H]1CCO
inactive: [1] | [2] | [3] | [4] | [5] | [7]

C[C@@H]1CCCCO[C@H](CN(C)S(=O)(=O)c2ccccc2)[C@H](C)CN([C@@H](C)CO)C(=O)c2cc(NS(=O)(=O)c3ccc(Cl)cc3)ccc2O1
inactive: [1] | [2] | [3] | [4] | [5] | [7]

C[C@@H]1CN([C@H](C)CO)C(=O)c2cccc(NC(=O)Nc3cccc4ccccc34)c2O[C@@H]1CN(C)S(=O)(=O)c1ccc(Cl)cc1
not listed: [6] | [9] | [10] | [11]
inactive: all other assays above

Cc1cccc(S(=O)(=O)N2C[C@@H](O)COC[C@@H]3O[C@@H](CC(=O)Nc4ccc(-c5ccccc5)cc4)CC[C@H]32)c1
inactive: [1] | [2] | [3] | [4] | [5] | [7]

CO[C@H]1CN(C)C(=O)c2cc(NC(=O)c3ccc(-c4ccccc4)cc3)ccc2OC[C@@H](C)NC[C@@H]1C
inactive: [1] | [2] | [3] | [4] | [5] | [7]
